# ± gives the standard deviation. The full ranking holds about 8,200 sequences; the median of “pre-steady-state target cleavage rate” is about 0.024, and the highest 2% start at about 1.3. The sample holds the highest values, similar sequences and a random draw of the others, so the mix is not that of the screen.
# System: MIWI (PIWIL1) piRISC loaded with L1MC piRNA (30 nt)
# Test: pre-steady-state target cleavage rate (min^-1); MIWI and MILI are mouse PIWI proteins and EfPiwi is from a freshwater sponge; tags in brackets are library labels; higher = faster piRNA-guided slicing of the target
# Conditions: guide: L1MC piRNA 5'p-UAACUAAAUACUAUGCAAGCUGUAGGUCCU
# Method in brief: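 Active affinity-purified piRISC (1 nM) loaded with one synthetic guide was mixed with a transcribed, DNA-blocked target RNA library (0.1 nM), with or without 500 nM GTSF1 partner protein, in HEPES–potassium acetate buffer at 33 °C for 0–8 or 0–960 min. Uncleaved targets were sequenced, normalised to depth and to weakly complementary targets, and pooled across three trials, with k3 capped at 0.0001 min^-1. The pre-steady-state cleavage rate was determined with a burst-and-steady-state fit.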
# [1] = auxiliary factor: 500 nM mouse GTSF1
# [2] = auxiliary factor: none (no GTSF1)
Sequence,pre-steady-state target cleavage rate [1],pre-steady-state target cleavage rate [2]
UCCUGGAUGAGCUUGCAAAGUAUUAAGUUA,0.331 ± 0.035,0.00974 ± 0.0037
UGGACCUACAGCUUGCAAUGUAUUUACAAA,0.0217 ± 0.0068,
UGGACCUACAGCUUGCAUAGUAUUUAGUUG [g2:g29:cont:t1G],0.456 ± 0.037,0.0555 ± 0.01
UGGACCUUCAGCUUGCAAAGUAUUUAGUUA,1.34 ± 0.073,0.0368 ± 0.0084
UCCUGGAACAGCUUGCAUAGUUAUUAGUUA,0.113 ± 0.015,0.015 ± 0.0044
UCCUGGAUGAGCUUGCAUAGUAUUUAGUGA,0.703 ± 0.047,0.0519 ± 0.0094
UGGACCUACACCUUGCUUAGUAUUUAGUUA,1.1 ± 0.062,0.0262 ± 0.0061
UCCACCUACAGGUUGCAUAGUAUUUACAAA,0.336 ± 0.052,
UGGACCUACAGAUUGCAUAGUAUUUAGUUA,1.12 ± 0.11,0.042 ± 0.0077
UCGACCUACAGCAUGCAUUGUAUUUAGUUA,0.944 ± 0.04,0.0101 ± 0.0026
UCCACCUAGAGCUAGCAUAGUAUUUAGUUA,0.339 ± 0.042,0.0098 ± 0.0019
UCCUCCUACAGCUUGCGUAGUAUUUAGUUA,1.55 ± 0.078,0.0225 ± 0.0064
AGGACCUAGAGCUUGCAAAGUAUUUAGUUA,1.17 ± 0.054,0.0284 ± 0.0069
AGGACCCUACAGCUUGCAUAGUAUUUAGUUA,1.24 ± 0.083,0.0716 ± 0.012
AGGACCUACAGCUUGCAUAGUAUUUAGUGA,1.01 ± 0.085,0.0934 ± 0.018
UCCUGGAACAGCGUUGCAUAGUAUUUAGUUA,0.939 ± 0.055,0.0303 ± 0.0056
AGGCACCUACAGCUUGCAUAGUAUUUAGUUA,2.18 ± 0.8,2.2 ± 1.8
UCGACGUACAGCUUGCAAAGUAUUUAGUUA,1.26 ± 0.043,0.0364 ± 0.0077
UCCUCCUACAGCUUGCAUAGUUUUUAGAUA,0.228 ± 0.036,0.00676 ± 0.0025
UGGACCAACAGCAUGCAUAGUAUUUAGUUA,1.24 ± 0.046,0.0449 ± 0.01
UGGACCUAAGCUUGCAUAGUAUUUAGUUA,1.27 ± 0.083,0.0446 ± 0.012

Sequence,pre-steady-state target cleavage rate [1],pre-steady-state target cleavage rate [2]
AGGUCCUACAGCUUGCAAAGUAUUUAGUUA,1.35 ± 0.043,0.0532 ± 0.01
AGGACCUACAGCUUGGAUAGUAUUUAGUAA,1.02 ± 0.063,0.0552 ± 0.012
UCCACCUACACCUUGCAUAGUAUUUACAAA,0.309 ± 0.053,0.00355 ± 0.0022
AGGACCUUACAGCUUGCAUAGUAUUUAGUUA,1.33 ± 0.06,0.0925 ± 0.016
UCCUGGAACAGCUUGGAUAGUAUUUUGUUA,0.745 ± 0.075,0.0289 ± 0.0047
UCCUCCUACAGCUUGAUAGUAUUUAGUUA,0.824 ± 0.05,0.00583 ± 0.0021
UGCACCUACAGCUUGCAUAGUAUUUACUUA,0.46 ± 0.056,0.0724 ± 0.017
UCCACCUACAGCUUGCUUAGUAUUUAGUAA,0.484 ± 0.044,0.0103 ± 0.0023
UGGACCUACAGCUUGGAUAGUAUUUAGAAA,0.342 ± 0.047,0.0107 ± 0.003
UGGACCUACAGCUUCGAUAGUAUUUAGUAA,0.307 ± 0.04,
AGGACCUACACUUGCAUAGUAUUUAGUUA,1.15 ± 0.043,0.0736 ± 0.016
UCGACGCUACAGCUUGCAUAGUAUUUAGUUA,1.27 ± 0.063,0.094 ± 0.022
UCGACCUACAGCUUGCCUAGUAUUUAGUUA,1.14 ± 0.046,0.0457 ± 0.0085
UGGACGUACAGCUUGCAAAGUAUUUAGUUA,1.3 ± 0.045,0.0558 ± 0.0096
UCCUGCUACUCGUUGCAUAGUAUUUAGAAA,0.0557 ± 0.014,
AGGACCUACAGCUUGCAUAGAUUUUAGAAA,0.247 ± 0.071,
UGGACCUACAGCUUGCAAAGUAUAUAGUUA,0.895 ± 0.057,0.0204 ± 0.0062
UGGACCUACAGCUUGCAUAGUUAAUAGAAA,0.0323 ± 0.01,
UCCACCAAGAGCUUGCAUAGUAUUUAGUUA,0.884 ± 0.095,0.0363 ± 0.0078
UCCUCGAUCAGCUUGCAUAGUAUUUAGUAA,1.06 ± 0.048,0.04 ± 0.0086
UGGACCUACAGCUCGCAUAGUAUUUAGUUA,1.54 ± 0.096,0.0604 ± 0.0083

Sequence,pre-steady-state target cleavage rate [1],pre-steady-state target cleavage rate [2]
UCCUGGAUGUCCUUGCAUAGUAUUUAGCUUA,0.0471 ± 0.0091,0.00476 ± 0.0022
AGGACCUACAGCUUGCAUAGUAUUUUCUUA,0.33 ± 0.049,0.03 ± 0.0093
UCCUGGAUCAGCUUGCAUAGAAUUUACAAA,0.0559 ± 0.014,
AGGACCUGACAGCUUGCAUAGUAUUUAGUUA,1.17 ± 0.07,0.067 ± 0.011
AGGACCUACAGCUUGCAUGUAUUUAGUUA,0.485 ± 0.048,0.00718 ± 0.0034
UCCUGCGUACAGCUUGCAUAGUAUUUAGUUA,1.33 ± 0.062,0.0785 ± 0.016
UCCUGCAACAGCUUGCAUAGUAUUUAGUAA,1.22 ± 0.083,0.0736 ± 0.021
UCCUGCUACGAGCUUGCAUAGUAUUUAGUUA,0.717 ± 0.073,0.0315 ± 0.0066
UGCUGCUACAGCUUGCAUAGUAUUUAGUAA,0.875 ± 0.084,0.0204 ± 0.0041
AGGACCUACACCUUGCAUAGUAUUUAGUUA,1.17 ± 0.037,0.0855 ± 0.015
AGGACCAUACAGCUUGCAUAGUAUUUAGUUA,1.06 ± 0.051,0.0829 ± 0.013
UGCACCUACAGCUUGCAUAGUAUUUAGUAA,1.17 ± 0.11,0.0465 ± 0.0097
UCGAGCUACAGCUUGCAUAGUAUUUAGAAA,0.407 ± 0.039,0.0061 ± 0.0023
UCCUGGAUGUCCUUGCAUACUAUUUAGUUA,0.0164 ± 0.0047,0.00616 ± 0.0016
UCCUGGAUGUGCUUGCAUAGUAUUUAUGUUA,0.202 ± 0.026,0.0215 ± 0.0052
AGGACCUACAGCUUGCAUAGUUUUUAGAUA,0.259 ± 0.034,0.0189 ± 0.0055
UCCACGUUCAGCUUGCAUAGUAUUUAGUUA,1.42 ± 0.057,0.0658 ± 0.011
UCCACGUACAGCUUGCAUAGUAUUUAGUUA,1.35 ± 0.047,0.0658 ± 0.0097
UGGACCUACAGCUUGCAUAGUAUAUUAGUUA,1.33 ± 0.079,0.0409 ± 0.0089
